# From PubChem BioAssay
# Rows were chosen to be rich in hits. Some 14% of all compounds tested hit in one or more screens of this group.
# HCMV antiviral: inhibitors of human cytomegalovirus; 410,000 tested, 4.5% active; activity change, negative = inhibition, % at 57.5 µM; HFF cells, HCMV-luciferase reporter, 72 h; hits give low values; AID 1259415; in the data active = activity change below about -60%; inconclusive = no clear call, values can overlap the other calls; inactive = above about -39%
#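 Inhibition of viral replication was scored as loss of reporter luminescence in HFFs infected with HCMV-luciferase (MOI 1 PFU/cell) for 72 h; compounds tested at 2 doses, normalized to buffer and Salinomycin controls.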
# Pf growth 96h: P. falciparum growth inhibition at 96 hour, primary screen for plastid delayed-death inhibitors | AID 504834 | Potency, µM (top dose mostly 28.7 µM), for inactives: at the top dose activity change, negative = inhibition, actives largely listed as inhibitors | P. falciparum luciferase reporter growth, 96 h | 320,000 tested, 6.9% active; note: potency is the fitted concentration of half-maximal effect
#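 Luminescence readout: decreased luciferase signal marks inhibited growth of reporter-expressing P. falciparum in infected red cells (2% hematocrit, 0.05% parasitemia final), exposed to compound two generations (96 h, 37 C, 5% CO2).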
# Pf growth 48h: inhibits P. falciparum growth in the first generation, 48 h. P. falciparum luciferase growth in erythrocytes, 48 h. Potency, µM (top dose mostly 28.7 µM), inactives show at the highest dose activity change, negative = inhibition, usual class: inhibitors. 310,000 tested, 5.9% active. AID 504832; note: potency is the fitted concentration of half-maximal effect
#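 Firefly luciferase activity from engineered P. falciparum reports growth; inhibitors lower the luminescent signal. Cultures contained 2% hematocrit erythrocytes at 0.1% final parasitemia.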
# Sm TGR inh: S. mansoni TGR enzyme inhibition; Q962Y6; 360,000 tested, 3% active; purified TGR, DTNB reduction, TNB absorbance 405 nm; Potency, µM (highest dose often 114 µM), without a hit: at the highest dose activity change, negative = inhibition, most hits filed as inhibitors; note: potency is the fitted concentration of half-maximal effect; nearly all actives have a fitted effect of over 60% in size
#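 TGR 20 nM + NADPH 100 uM (dispensed conc.), cpd preinc 15 min RT; start with NADPH (500 uM addition) then DTNB (15 mM addition). Kinetic TNB absorbance, 405 nm filter. Four-parameter Hill fit across titration.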
# FBPA Giardia inh: inhibitors of Giardia lamblia fructose-1,6-bisphosphate aldolase. A8B2U2. purified Giardia FBPA. Potency, µM (highest dose often 59.6 µM), for the others: top-dose activity, negative = inhibition, most hits filed as inhibitors. 290,000 tested, 0.71% active. AID 2451; note: potency is the fitted concentration of half-maximal effect; nearly all actives have a fitted effect of over 55% in size
# Target sequence (A8B2U2 whole entry, looked up): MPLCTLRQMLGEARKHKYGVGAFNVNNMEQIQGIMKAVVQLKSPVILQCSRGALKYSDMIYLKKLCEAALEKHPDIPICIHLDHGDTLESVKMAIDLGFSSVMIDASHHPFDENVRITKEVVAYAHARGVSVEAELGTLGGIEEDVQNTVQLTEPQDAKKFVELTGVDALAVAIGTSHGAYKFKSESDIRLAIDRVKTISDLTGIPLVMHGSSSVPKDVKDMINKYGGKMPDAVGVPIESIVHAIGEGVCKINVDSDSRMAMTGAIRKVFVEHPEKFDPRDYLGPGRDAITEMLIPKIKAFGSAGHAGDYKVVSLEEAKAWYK
#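 40 nM FBPA preincubated 10 min at RT with compound (up to 57.5 uM final), then substrate plus GAPDH/TPI/NAD/arsenate coupling and diaphorase/resazurin added. Fluorescence read after 20 min at RT, 525/598 nm.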
# Active calls of the source: *; ? = inconclusive; . = no result given; ! = a repeat was not active; [ ] = dose if it differs, or a comment. Unless noted, calls come from the whole dose curve; as a rule, active = well fitted curve in the direction sought with a large enough effect; inconclusive = small, poorly fitted or top-dose-only effect, or another doubt; inactive = no such curve, though single readings can be large; an effect the other way counts as inactive or inconclusive. % is set by controls: 0 for no effect and ±100 for the full control effect.
SMILES,HCMV antiviral,Pf growth 96h,Pf growth 48h,Sm TGR inh,FBPA Giardia inh
C#CCOCCOCCOCCNc1nc(N2CCOCC2)nc(N2CCN(C(=O)[C@H](CCCCN)n3cc(CN)nn3)CC2)n1,10,.,.,.,.
COC(=O)CCCC1=CC2=CC(=O)C(C)(OC(=O)c3cccs3)C(=O)C2=CN1Cc1ccccc1 (stereo unspecified),-4,?,13µM*,-3%,?
Cc1ccc(OCC(=O)c2ccc(Cl)s2)c([N+](=O)[O-])n1,56,11%,257%,3.5µM*,?
Nc1nc(-c2ccccn2)nc(N)c1Cc1ccc(Cl)cc1Cl,-93*,1.3µM*,1.9µM*,1%,-4%
COc1ccc(C(=O)NCCCNC(=O)c2ccc(C)nc2)cc1,-5,?,-5%,-6%,0%
COc1ccc(N2C(=O)CC(Nc3ccc(N4CCOCC4)cc3)C2=O)c(OC)c1 (stereo unspecified),23,20%,-14%,28µM*,-24%
Cc1cc2nc(-c3cccnc3SCC(=O)NC3CC3)[nH]c2cc1C,67,88%,157%,-2%,?
Cc1ccccc1OCC(=O)Nc1cc(Cl)ccc1Oc1ccccc1,17,5.2µM*,?,3%,11%
Cc1nn2c(-c3cccc(NC(=O)c4ccco4)c3)nnc2c2ccccc12,?,53%,9.3µM*,-15%,2%
CCCN(C(=O)C1CCN(S(=O)(=O)c2c(C)noc2/C=C/c2ccc(C)cc2)CC1)c1ccccc1F,-4,.,.,-3%,.
c1ccc(-c2nnc(SCc3nc4ccccc4[nH]3)n2Cc2ccco2)nc1,-64*,?,-23%,?,-1%
CO/N=C(\C)CCN1CCCCc2nc(C)c(C)cc21,.,.,.,.,-3%[12.9 µM]
COc1cc2cc(C(=O)NC(C)c3cccc4ccccc34)c(N)nc2cc1OC (stereo unspecified),-23,.,.,.,.
CC(OC(=O)COc1ccccc1)C(=O)NC1CCCC1 (stereo unspecified),1,19%,1%,22µM*,.
CCc1ccc(NC(=O)C(=O)NCC(c2ccc3c(c2)OCO3)N2CCN(C)CC2)cc1 (stereo unspecified),-10,.,.,2%,.
COc1ccc(N(CC(=O)NCc2ccco2)S(=O)(=O)c2ccc(C)cc2)cc1,.,9%,?,.,8%
O=C(CSc1nnc(-c2ccncc2)n1Cc1ccco1)c1ccc(Cl)cc1,-19,?,-7%,0.89µM*,-7%
Cc1ccc(C)c(C(C)NC(=O)c2ccc(Br)o2)c1 (stereo unspecified),-15,?,-21%,35µM*,-4%
CCC(C(=O)NCc1ccncc1)c1ccccc1 (stereo unspecified),6,10µM*,21%,4%,-3%
O=C(c1ccc(N2C(=O)CCC2=O)cc1)N1CCCSC1=Nc1ccccc1,-22,.,.,.,.
Cc1cccc(N2CCN(C(=O)c3ccc(NS(=O)(=O)c4ccc5[nH]c(=O)[nH]c5c4)cc3)CC2)c1C,-67*,8.3µM*,?,-5%,-7%
CCCNC(=O)CS(=O)(=O)Cc1nc(-c2ccccc2C)oc1C,5,?,11%,50µM*,0%
COc1ccc(N2CCN(C(c3cccs3)C(C)NS(=O)(=O)c3ccccc3)CC2)cc1 (stereo unspecified),4,?,13µM*,-9%,-2%
COc1ccccc1OCCn1c(=S)[nH]c2ccccc21,83,-14%,-3%,-5%,5%
CC1=C/C(=C(/c2ccc(O)c(C)c2)c2ccccc2S(=O)(=O)O)C=CC1=O,?,-10%,-1%,-25%,.
SMILES,HCMV antiviral,Pf growth 96h,Pf growth 48h,Sm TGR inh,FBPA Giardia inh
Cc1cc(C(=O)N/N=C/c2cccc(OC(=O)c3cccc(Br)c3)c2)n[nH]1,-71*,7%,26%,-5%,.
CC1=C(C(=O)OC(C)C)C(c2ccc(C)o2)C(C(=O)OC(C)C)=C(C)N1,7,?,10µM*,?,-24%
CCCCOc1ccc(C2C(C(=O)c3ccc(C)o3)=C(O)C(=O)N2Cc2ccco2)cc1 (stereo unspecified),-22,?,-1%,?,.
O=C1C(=C(I)I)c2ccccc2-c2ccccc21,-100*,.,.,.,.
COc1ccccc1-c1nc(S(=O)(=O)c2ccc(Cl)cc2)c(N(C)C)o1,-8,333%,4%,?,-22%
O=C(NCc1ccc2c(c1)OCO2)C1CCCN1S(=O)(=O)c1ccc(F)cc1 (stereo unspecified),0,34%,2.3µM*,0%,5%
CC(C)(C)c1ccc(C(=O)NNC(=O)c2cccc(Br)c2)cc1,-73*,20%,43%,-1%,-10%
S=C(NCc1ccco1)Nc1ccccn1,?,?,-23%,14µM*,-1%
CC1(C)OC(=O)C(=NNc2ccccc2)C(=O)O1,-4,-23%,21%,0%,-5%
CC(=O)NC(c1ccccc1)c1nc(-c2cccc(C(F)(F)F)c2)cs1 (stereo unspecified),69,.,.,.,.
CCC(=O)N1CCc2cc(S(=O)(=O)NC(Cc3ccccc3)C(=O)Nc3ccc(C)cc3)ccc21 (stereo unspecified),-8,.,.,1%,.
CCOC(=O)C1=C(c2ccccc2)N=C2SCC(=O)N2C1c1ccc(OCC)c(OCC)c1 (stereo unspecified),14,.,-19%,10%,2%
CCN1CCN(C(=O)c2ccc(COc3cccc(Cl)c3)o2)CC1,-69*,-10%,25%,-12%,4%
O=C(c1ccoc1)N1CCN(c2cc(-c3ccccc3)nc3cc(-c4ccc(Br)cc4)nn23)CC1,-63*,.,.,.,.
CO[C@H]1C[C@@H]2CC[C@@H](C)[C@@](O)(O2)C(=O)C(=O)N2CCCC[C@H]2C(=O)OC([C@H](C)C[C@@H]2CC[C@@H](O)[C@H](OC)C2)CC(=O)[C@H](C)/C=C(\C)[C@@H](O)[C@@H](OC)C(=O)[C@H](C)C[C@H](C)/C=C/C=C/C=C/1C (stereo partly specified),.,.,.,.,-16%
CCCCCCNC(=O)Nc1ccc(S(=O)(=O)Nc2ccc(CCNC[C@H](O)COc3ccc(O)cc3)cc2)cc1,.,.,.,.,3%
CCCS(=O)(=O)N1CCCC(C(=O)c2ccccc2OC)C1 (stereo unspecified),-15,-14%,43%,1%,0%
Cc1ccc(S(=O)(=O)N(Cc2ccccc2)c2ccccc2C(=O)NCc2cccnc2)cc1,-6,20%,5.2µM*,-6%,18%
Cc1nc(-c2ccc(NC(=O)/C=C\C(=O)O)cc2)cs1,-81*,12%,50%,-23%,10%
O=C(COC(=O)Cc1ccccc1F)NCCNC(=O)COC(=O)Cc1ccccc1F,-10,5%,-19%,-7%,.
O=C(CSc1nc2c([nH]c3ccccc32)c(=O)n1-c1cccc(Cl)c1)N1CCOCC1,-93*!,?,-20%,-10%,-12%
CCN(CC)S(=O)(=O)c1ccc(C)c(C)c1,-11,?,.,2%,3%
CN(C)/C=C/C(=O)c1nnn(C2CCCCC2)c1NC1CCCCC1,-13,.,5.2µM*,-21%,6%
